# Data reported in the supplement of paper PMC4466140.
# B1: unnamed (peptide)
# chain: AATTSTPPLPRRRAT
# B2: unnamed (peptide)
# chain: LRWRHKFFLPAIAAI
# B3: unnamed (peptide)
# chain: IFLRISINFPLNYPN
# B4: unnamed (peptide)
# chain: LRIKRKPVQTFFEFI
# Molecular target: AgAbp1
# Test: SPOT peptide array binding signal intensity (averaged, normalized) (arbitrary units (background-subtracted, floor 0; scale differs between SH3 domains)); higher = stronger binding of the SH3 domain to the peptide
# Outline: (§1)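 Binding signal is given in arbitrary units that differ between domains and is the normalized, background-subtracted spot intensity averaged across replicates. Each GST-SH3 fusion from one of four yeast species was made in E. coli BL21(DE3), purified on glutathione Sepharose and incubated at 10 μg/ml overnight at 4°C on cellulose-bound synthetic 15-mer peptides in which cysteines were replaced by serines. Detection used anti-GST antibody, an HRP anti-mouse secondary and luminol, followed by imaging and Genespotter quantification.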
row,Binder,SPOT peptide array binding signal intensity
1,B1,73
2,B2,73
3,B4,76

# Molecular target: AgBbc1
# Test: as above
# Outline: as §1
row,Binder,SPOT peptide array binding signal intensity
1,B1,800
2,B2,14.2
3,B4,24.2

# Molecular target: AgBem1-D1
# Test: as above
# Outline: as §1
row,Binder,SPOT peptide array binding signal intensity
1,B1,≤ 0
2,B2,52.5
3,B4,212

# Molecular target: AgBzz1-D1
# Test: as above
# Outline: as §1
row,Binder,SPOT peptide array binding signal intensity
1,B1,188
2,B2,≤ 0
3,B4,109

# Molecular target: AgBzz1-D2
# Test: as above
# Outline: as §1
row,Binder,SPOT peptide array binding signal intensity
1,B1,53.5
2,B2,≤ 0
3,B4,42

# Molecular target: AgCyk3
# Test: as above
# Outline: as §1
row,Binder,SPOT peptide array binding signal intensity
1,B1,3
2,B2,0.5
3,B4,4

# Molecular target: AgFus1
# Test: as above
# Outline: as §1
row,Binder,SPOT peptide array binding signal intensity
1,B1,5
2,B2,299
3,B4,398

# Molecular target: AgHof1
# Test: as above
# Outline: as §1
row,Binder,SPOT peptide array binding signal intensity
1,B1,142
2,B2,9.38
3,B4,19.5

# Molecular target: AgHse1
# Test: as above
# Outline: as §1
row,Binder,SPOT peptide array binding signal intensity
1,B1,21
2,B2,979
3,B4,960

# Molecular target: AgLsb1
# Test: as above
# Outline: as §1
row,Binder,SPOT peptide array binding signal intensity
1,B1,464
2,B2,≤ 0
3,B4,1

# Molecular target: AgLsb4
# Test: as above
# Outline: as §1
row,Binder,SPOT peptide array binding signal intensity
1,B1,5320
2,B2,18.8
3,B4,136

# Molecular target: AgMyo5
# Test: as above
# Outline: as §1
row,Binder,SPOT peptide array binding signal intensity
1,B1,12.5
2,B2,≤ 0
3,B4,0.5

# Molecular target: AgNbp2
# Test: as above
# Outline: as §1
row,Binder,SPOT peptide array binding signal intensity
1,B1,≤ 0
2,B2,14.8
3,B4,72

# Molecular target: AgRvs167
# Test: as above
# Outline: as §1
row,Binder,SPOT peptide array binding signal intensity
1,B1,591
2,B2,1.17
3,B4,4.33

# Molecular target: AgSho1
# Test: as above
# Outline: as §1
row,Binder,SPOT peptide array binding signal intensity
1,B1,≤ 0
2,B2,32
3,B4,49

# Molecular target: AgSla1-D1-D2
# Test: as above
# Outline: as §1
row,Binder,SPOT peptide array binding signal intensity
1,B1,6
2,B2,2.5
3,B4,432

# Molecular target: AgSla1-D3
# Test: as above
# Outline: as §1
row,Binder,SPOT peptide array binding signal intensity
1,B1,≤ 0
2,B2,2.25
3,B4,10.5

# Molecular target: CaAbp1-D1
# Test: as above
# Outline: as §1
row,Binder,SPOT peptide array binding signal intensity
1,B1,142
2,B2,312
3,B4,816

# Molecular target: CaAbp1-D2
# Test: as above
# Outline: as §1
row,Binder,SPOT peptide array binding signal intensity
1,B1,229
2,B2,422
3,B4,948

# Molecular target: CaBbc1
# Test: as above
# Outline: as §1
row,Binder,SPOT peptide array binding signal intensity
1,B1,1600
2,B2,13
3,B4,91.2

# Molecular target: CaBem1-D1
# Test: as above
# Outline: as §1
row,Binder,SPOT peptide array binding signal intensity
1,B1,11
2,B2,4.5
3,B4,16

# Molecular target: CaBzz1-D1
# Test: as above
# Outline: as §1
row,Binder,SPOT peptide array binding signal intensity
1,B1,520
2,B2,23.2
3,B4,107

# Molecular target: CaBzz1-D2
# Test: as above
# Outline: as §1
row,Binder,SPOT peptide array binding signal intensity
1,B1,362
2,B2,0.25
3,B4,59.2

# Molecular target: CaCyk3
# Test: as above
# Outline: as §1
row,Binder,SPOT peptide array binding signal intensity
1,B1,60.5
2,B2,1.5
3,B4,18

# Molecular target: CaFus1
# Test: as above
# Outline: as §1
row,Binder,SPOT peptide array binding signal intensity
1,B1,68
2,B2,728
3,B4,1010

# Molecular target: CaHof1
# Test: as above
# Outline: as §1
row,Binder,SPOT peptide array binding signal intensity
1,B1,8.75
2,B2,≤ 0
3,B4,≤ 0

# Molecular target: CaHse1
# Test: as above
# Outline: as §1
row,Binder,SPOT peptide array binding signal intensity
1,B1,≤ 0
2,B2,28.5
3,B4,15

# Molecular target: CaLsb1
# Test: as above
# Outline: as §1
row,Binder,SPOT peptide array binding signal intensity
1,B1,8.5
2,B2,0.25
3,B4,0.5

# Molecular target: CaLsb4
# Test: as above
# Outline: as §1
row,Binder,SPOT peptide array binding signal intensity
1,B1,5270
2,B2,2.5
3,B4,59

# Molecular target: CaMyo5
# Test: as above
# Outline: as §1
row,Binder,SPOT peptide array binding signal intensity
1,B1,8
2,B2,4
3,B4,14

# Molecular target: CaNbp2
# Test: as above
# Outline: as §1
row,Binder,SPOT peptide array binding signal intensity
1,B1,94
2,B4,468

# Molecular target: CaRvs167
# Test: as above
# Outline: as §1
row,Binder,SPOT peptide array binding signal intensity
1,B1,700
2,B4,16.5

# Molecular target: CaRvs167-3
# Test: as above
# Outline: as §1
row,Binder,SPOT peptide array binding signal intensity
1,B1,1
2,B4,843

# Molecular target: CaSho1
# Test: as above
# Outline: as §1
row,Binder,SPOT peptide array binding signal intensity
1,B1,7
2,B4,1260

# Molecular target: CaSla1-D1-D2
# Test: as above
# Outline: as §1
row,Binder,SPOT peptide array binding signal intensity
1,B1,906
2,B4,37

# Molecular target: CaSla1-D3
# Test: as above
# Outline: as §1
row,Binder,SPOT peptide array binding signal intensity
1,B1,≤ 0
2,B4,37

# Molecular target: ScAbp1
# Test: as above
# Outline: as §1
row,Binder,SPOT peptide array binding signal intensity
1,B1,109
2,B4,355

# Molecular target: ScBbc1
# Test: as above
# Outline: as §1
row,Binder,SPOT peptide array binding signal intensity
1,B1,726
2,B4,6.75

# Molecular target: ScBem1-D1
# Test: as above
# Outline: as §1
row,Binder,SPOT peptide array binding signal intensity
1,B1,3
2,B4,57

# Molecular target: ScBzz1-D1
# Test: as above
# Outline: as §1
row,Binder,SPOT peptide array binding signal intensity
1,B1,10.5
2,B4,39.5

# Molecular target: ScBzz1-D2
# Test: as above
# Outline: as §1
row,Binder,SPOT peptide array binding signal intensity
1,B1,9
2,B4,49.5

# Molecular target: ScCyk3
# Test: as above
# Outline: as §1
row,Binder,SPOT peptide array binding signal intensity
1,B1,16
2,B4,138

# Molecular target: ScFus1
# Test: as above
# Outline: as §1
row,Binder,SPOT peptide array binding signal intensity
1,B1,≤ 0
2,B4,651

# Molecular target: ScHof1
# Test: as above
# Outline: as §1
row,Binder,SPOT peptide array binding signal intensity
1,B1,9.75
2,B4,5.5

# Molecular target: ScHse1
# Test: as above
# Outline: as §1
row,Binder,SPOT peptide array binding signal intensity
1,B1,70
2,B4,1800

# Molecular target: ScLsb1
# Test: as above
# Outline: as §1
row,Binder,SPOT peptide array binding signal intensity
1,B1,232
2,B4,21.2

# Molecular target: ScLsb2
# Test: as above
# Outline: as §1
row,Binder,SPOT peptide array binding signal intensity
1,B1,202
2,B4,5.5

# Molecular target: ScLsb3
# Test: as above
# Outline: as §1
row,Binder,SPOT peptide array binding signal intensity
1,B1,6300
2,B4,156

# Molecular target: ScLsb4
# Test: as above
# Outline: as §1
row,Binder,SPOT peptide array binding signal intensity
1,B1,2060
2,B4,23

# Molecular target: ScMyo3
# Test: as above
# Outline: as §1
row,Binder,SPOT peptide array binding signal intensity
1,B1,≤ 0
2,B4,7

# Molecular target: ScMyo5
# Test: as above
# Outline: as §1
row,Binder,SPOT peptide array binding signal intensity
1,B1,≤ 0
2,B4,1.75

# Molecular target: ScNbp2
# Test: as above
# Outline: as §1
row,Binder,SPOT peptide array binding signal intensity
1,B1,20
2,B4,150

# Molecular target: ScPex13
# Test: as above
# Outline: as §1
row,Binder,SPOT peptide array binding signal intensity
1,B1,1080
2,B4,18

# Molecular target: ScRvs167
# Test: as above
# Outline: as §1
row,Binder,SPOT peptide array binding signal intensity
1,B1,2000
2,B4,24.2

# Molecular target: ScSho1
# Test: as above
# Outline: as §1
row,Binder,SPOT peptide array binding signal intensity
1,B1,≤ 0
2,B4,718

# Molecular target: ScSla1-D1-D2
# Test: as above
# Outline: as §1
row,Binder,SPOT peptide array binding signal intensity
1,B1,760
2,B4,220

# Molecular target: ScSla1-D3
# Test: as above
# Outline: as §1
row,Binder,SPOT peptide array binding signal intensity
1,B1,11
2,B4,14

# Molecular target: SpAbp1-D1
# Test: as above
# Outline: as §1
row,Binder,SPOT peptide array binding signal intensity
1,B1,16
2,B4,228

# Molecular target: SpBbc1
# Test: as above
# Outline: as §1
row,Binder,SPOT peptide array binding signal intensity
1,B1,104
2,B4,5

# Molecular target: SpBzz1-D1
# Test: as above
# Outline: as §1
row,Binder,SPOT peptide array binding signal intensity
1,B1,877
2,B4,128

# Molecular target: SpBzz1-D2
# Test: as above
# Outline: as §1
row,Binder,SPOT peptide array binding signal intensity
1,B1,≤ 0
2,B3,97
3,B4,0.5

# Molecular target: SpCyk3
# Test: as above
# Outline: as §1
row,Binder,SPOT peptide array binding signal intensity
1,B1,9
2,B3,35
3,B4,2

# Molecular target: SpHof1
# Test: as above
# Outline: as §1
row,Binder,SPOT peptide array binding signal intensity
1,B1,178
2,B3,342
3,B4,436

# Molecular target: SpHof1-2
# Test: as above
# Outline: as §1
row,Binder,SPOT peptide array binding signal intensity
1,B1,78.5
2,B3,157
3,B4,14

# Molecular target: SpHof1-3
# Test: as above
# Outline: as §1
row,Binder,SPOT peptide array binding signal intensity
1,B1,66.5
2,B3,1040
3,B4,784

# Molecular target: SpHse1
# Test: as above
# Outline: as §1
row,Binder,SPOT peptide array binding signal intensity
1,B1,8.25
2,B3,2240
3,B4,686

# Molecular target: SpLsb1
# Test: as above
# Outline: as §1
row,Binder,SPOT peptide array binding signal intensity
1,B1,712
2,B3,33
3,B4,4.25

# Molecular target: SpLsb4
# Test: as above
# Outline: as §1
row,Binder,SPOT peptide array binding signal intensity
1,B1,4540
2,B3,625
3,B4,100

# Molecular target: SpMyo1
# Test: as above
# Outline: as §1
row,Binder,SPOT peptide array binding signal intensity
1,B1,113
2,B3,168
3,B4,4.5

# Molecular target: SpNbp2
# Test: as above
# Outline: as §1
row,Binder,SPOT peptide array binding signal intensity
1,B1,1.5
2,B3,1680
3,B4,370

# Molecular target: SpPex13
# Test: as above
# Outline: as §1
row,Binder,SPOT peptide array binding signal intensity
1,B1,3
2,B3,1640
3,B4,23.5

# Molecular target: SpRvs167
# Test: as above
# Outline: as §1
row,Binder,SPOT peptide array binding signal intensity
1,B1,1970
2,B3,239
3,B4,32.5

# Molecular target: SpSla1-D1-D2
# Test: as above
# Outline: as §1
row,Binder,SPOT peptide array binding signal intensity
1,B1,15.5
2,B3,68
3,B4,≤ 0

# Molecular target: SpSla1-D3
# Test: as above
# Outline: as §1
row,Binder,SPOT peptide array binding signal intensity
1,B1,≤ 0
2,B3,512
3,B4,37
